In PubChem BioAssay (Tox21):
Records with an inconclusive call do not appear. Active and inactive are the calls of the source. Unless noted, the call rests on the fitted dose curve.

Tests used:
[1] = qHTS assay to identify small molecule agonists of the vitamin D receptor (VDR) signaling pathway - cell viability counter screen (AID 743224; active means well fitted curve in the direction sought with a large enough effect in the repeat runs; an effect the other way counts as inactive or inconclusive; further: nearly all actives have a fitted effect of over 50% in size; further: potency means the concentration at half of the fitted maximal effect)
Method in brief: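 VDR-bla cells were preincubated 4 h at 37C/5% CO2, then exposed to compounds for 16 h. After the 2 h room-temperature bla FRET read, CellTiter-Glo was added to the same wells and luminescence read after 30 min.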

[2] = qHTS assay to identify small molecule antagonists of the vitamin D receptor (VDR) signaling pathway - cell viability counter screen (AID 743225; active means well fitted curve in the direction sought with a large enough effect in the repeat runs; an effect the other way counts as inactive or inconclusive; further: nearly all actives have a fitted effect of over 50% in size; further: potency means the concentration at half of the fitted maximal effect)
Method in brief: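 VDR-bla HEK 293T cells, 4 h pre-incubation at 37C, then compound plus 1-alpha,25-dihydroxyvitamin D3 (3 nM final) for 16 h. After the beta-lactamase FRET read, CellTiter-Glo was added to the same wells; luminescence after 30 min at room temperature.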

[3] = qHTS assay to identify small molecule agonists of the NFkB signaling pathway (AID 1159509; active means well fitted curve in the direction sought with a large enough effect in the signal ratio in the repeat runs, not every such curve was filed as active; the % refers to the signal ratio; further: series mostly up to about 61 µM)
Method in brief: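 ME-180 NFkB-bla, 2,000 cells/well, overnight plating; cpd pinned in DMSO, 5 h 37 C; B/G FRET substrate 1.5 h RT; ex 405, em 460/530 nm.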

[4] = qHTS assay to identify small molecule agonists of the NFkB signaling pathway - cell viability counter screen (AID 1159515); further: series mostly up to about 61 µM; nearly all actives have a fitted effect of over 55% in size
Method in brief: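 NFkB-bla ME-180 cells, 2,000/well, were plated overnight at 37 C, 5% CO2, then exposed to compounds in DMSO for 5 hr. After the bla FRET read, CellTiter-Glo was added to the same wells; luminescence was read after 30 min at room temperature.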

[5] = qHTS assay to identify small molecule agonists of the endoplasmic reticulum stress response signaling pathway (AID 1159516; active means well fitted activation curve with a large enough effect in the signal ratio in the repeat runs, not every such curve was filed as active; the % refers to the signal ratio)
Method in brief: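 CellSensor ESRE-bla HeLa cells, carrying a beta-lactamase reporter driven by the ER stress response element, were plated overnight and exposed to compounds for 5 hr at 37 C. Reporter activity was read as FRET substrate fluorescence after 2 hr at room temperature.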

[6] = qHTS assay to identify small molecule agonists of the endoplasmic reticulum stress response signaling pathway - cell viability counter screen (AID 1159517); further: series mostly up to about 61 µM; nearly all actives have a fitted effect of over 50% in size
Method in brief: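 CellTiter-Glo was added to wells already read for beta-lactamase FRET, and luminescence was recorded 30 min later. Cells: ESRE-bla HeLa, 1,500 per well, compound exposure 5 hr at 37 C.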

[7] = qHTS assay to identify small molecule antagonists of the retinoid-related orphan receptor gamma (ROR-gamma) signaling pathway - cell viability counter screen (AID 1159520; active means well fitted curve in the direction sought with a large enough effect in the repeat runs; an effect the other way counts as inactive or inconclusive; further: nearly all actives have a fitted effect of over 50% in size)
Method in brief: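 Tet-on ROR gamma CHO cells (1,000/well) were plated 4 hr, given compounds in DMSO for 2 hr at 37 C, then induced with 1 uM final doxycycline for 16 hr. Viability was read as ATP by CellTiter-Glo luminescence after 30 min.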

[8] = qHTS assay to identify small molecule agonists of the AP-1 signaling pathway (AID 1159526)
[9] = biological target: Nuclear receptor ROR-gamma (Homo sapiens) (UniProt P51449); test: qHTS assay to identify small molecule antagonists of the retinoid-related orphan receptor gamma (ROR-gamma) signaling pathway (AID 1159521; active means well fitted curve in the direction sought with a large enough effect in the repeat runs; an effect the other way counts as inactive or inconclusive; further: nearly all actives have a fitted effect of over 50% in size; further: potency means the concentration at half of the fitted maximal effect)
Method in brief: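 Tet-on RORγ CHO cells carrying a ROR response element–luciferase reporter were pretreated with compounds for 2 h, then induced with 1 uM (final) doxycycline hyclate for 16 h at 37 C. Antagonism was read as decreased ONE-Glo luminescence.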

[10] = qHTS assay to identify small molecule agonists of the AP-1 signaling pathway - cell viability counter screen (AID 1159525); further: nearly all actives have a fitted effect of over 55% in size
Method in brief: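 ME-180 AP-1-bla, 2500 cells/well, Opti-MEM + 0.5% dialyzed FBS; overnight 37 °C; cpd 15-pt titration, 5 h 37 °C; CellTiter-Glo 30 min RT; luminescence read; normalised to TOAB and DMSO controls.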

Measured: Potency

CC1CC(O)CC(C)(C)C1 (stereo not drawn)
not listed: [9] | [10]
inactive: all other assays above

O=C(CCCN1CCN(c2ccc(F)cc2)CC1)NC1c2ccccc2CSc2ccccc21 (stereo not drawn)
active: [1] 13.3 µM | [2] 23.9 µM | [9] 13.3 µM
not listed: [7] | [10]
inactive: all other assays above

C[C@@H]1C[C@H]2[C@@H]3CCC4=CC(=O)C=C[C@]4(C)[C@@]3(F)[C@@H](O)C[C@]2(C)[C@H]1C(=O)CO
not listed: [9] | [10]
inactive: all other assays above

COc1cc2ncnc(Nc3ccc(F)c(Cl)c3)c2cc1OCCCN1CCOCC1
active: [9] 11.9 µM
not listed: [7] | [10]
inactive: all other assays above

CC(COc1ccc(C(C)(C)C)cc1)OS(=O)OCCCl (stereo not drawn)
active: [9] 24.5 µM
not listed: [7] | [10]
inactive: all other assays above

c1cc[c]([Bi]([c]2ccccc2)[c]2ccccc2)cc1
active: [9] 30.6 µM
not listed: [7] | [8]
inactive: all other assays above

Fc1ccccc1[C@@H](F)COC1CCC(Nc2ncnc3[nH]ncc23)CC1 (stereo partly drawn)
active: [9] 12.2 µM
not listed: [1] | [2] | [7]
inactive: all other assays above

CO[C@@]12[C@H](COC(N)=O)C3=C(C(=O)C(C)=C(N)C3=O)N1C[C@@H]1N[C@@H]12
not listed: [1] | [7]
inactive: all other assays above

OCCSc1ccccc1
not listed: [9] | [10]
inactive: all other assays above

CCCCCCCCCCCCCCC[C@H](O)[C@@H](N)CO
not listed: [7]
inactive: all other assays above

OCC1CC=CCC1 (stereo not drawn)
not listed: [7] | [10]
inactive: all other assays above

CC(=O)Oc1ccc2c(c1)CC[C@@H]1[C@@H]2CC[C@]2(C)[C@@H](O)CC[C@@H]12
not listed: [9] | [10]
inactive: all other assays above

CC(=O)OCC(=O)[C@H]1CC[C@H]2[C@@H]3CCC4=CC(=O)CC[C@]4(C)[C@H]3CC[C@]12C
not listed: [5] | [9] | [10]
inactive: all other assays above
